Data reported in PubChem BioAssay AID1159580 (chemical genetic matrix, 2015).
The campaign covered roughly 5,500 compounds. About 2,000 (36%) were called active. Roughly 18% stayed inconclusive and do not appear here. Cut-off read from the data, not from the text of the source: active = normalized growth mostly below about 0.91 (no sharp cut-off); inconclusive = no clear call, values can overlap the other calls; inactive = mostly above about 0.92. Some of the results follow.

Experiment: chemical genetic growth profiling, strain panel (AID 1159580);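 note: tested at 20 µM; growth read once vehicle control cultures reached saturation at 30 °C; 1 = growth at the plate median or of vehicle wells; lower values mean less growth of the strain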
Details: growth OD
[1] = S. cerevisiae deletion strains, locus YAR019C, strain CDC15, stronger effect = lower value
[2] = S. cerevisiae deletion strains, locus YBL105C, strain PKC1, stronger effect = lower value
[3] = S. cerevisiae deletion strains, locus YBR135W, strain CKS1, stronger effect = lower value
[4] = S. cerevisiae deletion strains, locus YBR136W, strain MEC1, stronger effect = lower value
[5] = S. cerevisiae deletion strains, locus YBR160W, strain CDC28, stronger effect = lower value
[6] = S. cerevisiae deletion strains, locus YDL017W, strain CDC7, stronger effect = lower value
[7] = S. cerevisiae deletion strains, locus YDL028C, strain MPS1, stronger effect = lower value
[8] = S. cerevisiae deletion strains, locus YDL101C, strain DUN1, stronger effect = lower value
[9] = S. cerevisiae deletion strains, locus YDL108W, strain KIN28, stronger effect = lower value
[10] = S. cerevisiae deletion strains, locus YDL132W, strain cdc53, stronger effect = lower value
[11] = S. cerevisiae deletion strains, locus YDL214C, strain PRR2, stronger effect = lower value
[12] = S. cerevisiae deletion strains, locus YDR052C, strain DBF4, stronger effect = lower value
[13] = S. cerevisiae deletion strains, locus YDR054C, strain cdc34, stronger effect = lower value
[14] = S. cerevisiae deletion strains, locus YDR226W, strain ADK1, stronger effect = lower value
[15] = S. cerevisiae deletion strains, locus YDR477W, strain SNF1, stronger effect = lower value
[16] = S. cerevisiae deletion strains, locus YER123W, strain YCK3, stronger effect = lower value
[17] = S. cerevisiae deletion strains, locus YER133W, strain GLC7, stronger effect = lower value
[18] = S. cerevisiae deletion strains, locus YFL009W, strain cdc4, stronger effect = lower value
[19] = S. cerevisiae deletion strains, locus YFL029C, strain CAK1, stronger effect = lower value
[20] = S. cerevisiae deletion strains, locus YFR003C, strain YPI1, stronger effect = lower value
[21] = S. cerevisiae deletion strains, locus YFR019W, strain FAB1, stronger effect = lower value
[22] = S. cerevisiae deletion strains, locus YFR028C, strain CDC14, stronger effect = lower value
[23] = S. cerevisiae deletion strains, locus YGR040W, strain KSS1, stronger effect = lower value
[24] = S. cerevisiae deletion strains, locus YGR052W, strain FMP48, stronger effect = lower value
[25] = S. cerevisiae deletion strains, locus YGR092W, strain DBF2, stronger effect = lower value
[26] = S. cerevisiae deletion strains, locus YHR030C, strain SLT2, stronger effect = lower value
[27] = S. cerevisiae deletion strains, locus YHR079C, strain IRE1, stronger effect = lower value
[28] = S. cerevisiae deletion strains, locus YHR082C, strain KSP1, stronger effect = lower value
[29] = S. cerevisiae deletion strains, locus YHR205W, strain SCH9, stronger effect = lower value
[30] = S. cerevisiae deletion strains, locus YIL147C, strain SLN1, stronger effect = lower value
[31] = S. cerevisiae deletion strains, locus YJL095W, strain BCK1, stronger effect = lower value
[32] = S. cerevisiae deletion strains, locus YJL128C, strain PBS2, stronger effect = lower value
[33] = S. cerevisiae deletion strains, locus YJL157C, strain FAR1, stronger effect = lower value
[34] = S. cerevisiae deletion strains, locus YJR016C, strain ILV3, stronger effect = lower value
[35] = S. cerevisiae deletion strains, locus YJR066W, strain TOR1 (second series), stronger effect = lower value
[36] = S. cerevisiae deletion strains, locus YJR066W, strain TOR1, stronger effect = lower value
[37] = S. cerevisiae deletion strains, locus YKL048C, strain ELM1, stronger effect = lower value
[38] = S. cerevisiae deletion strains, locus YKL067W, strain YNK1, stronger effect = lower value
[39] = S. cerevisiae deletion strains, locus YKL101W, strain HSL1, stronger effect = lower value
[40] = S. cerevisiae deletion strains, locus YKL193C, strain SDS22, stronger effect = lower value
[41] = S. cerevisiae deletion strains, locus YKL203C, strain TOR2, stronger effect = lower value
[42] = S. cerevisiae deletion strains, locus YLR113W, strain HOG1, stronger effect = lower value
[43] = S. cerevisiae deletion strains, locus YLR133W, strain CKI1, stronger effect = lower value
[44] = S. cerevisiae deletion strains, locus YLR403W, strain SFP1, stronger effect = lower value
[45] = S. cerevisiae deletion strains, locus YML070W, strain DAK1, stronger effect = lower value
[46] = S. cerevisiae deletion strains, locus YMR001C, strain CDC5, stronger effect = lower value
[47] = S. cerevisiae deletion strains, locus YMR205C, strain PFK2 (second series), stronger effect = lower value
[48] = S. cerevisiae deletion strains, locus YMR277W, strain FCP1, stronger effect = lower value
[49] = S. cerevisiae deletion strains, locus YNL006W, strain LST8, stronger effect = lower value
[50] = S. cerevisiae deletion strains, locus YNL020C, strain ARK1, stronger effect = lower value
[51] = S. cerevisiae deletion strains, locus YNL161W, strain CBK1, stronger effect = lower value
[52] = S. cerevisiae deletion strains, locus YNL183C, strain NPR1, stronger effect = lower value
[53] = S. cerevisiae deletion strains, locus YNL207W, strain RIO2, stronger effect = lower value
[54] = S. cerevisiae deletion strains, locus YNL222W, strain SSU72, stronger effect = lower value
[55] = S. cerevisiae deletion strains, locus YNL307C, strain MCK1 (second series), stronger effect = lower value
[56] = S. cerevisiae deletion strains, locus YOL078W, strain AVO1, stronger effect = lower value
[57] = S. cerevisiae deletion strains, locus YOL136C, strain PFK27, stronger effect = lower value
[58] = S. cerevisiae deletion strains, locus YOR061W, strain CKA2, stronger effect = lower value
[59] = S. cerevisiae deletion strains, locus YOR119C, strain RIO1, stronger effect = lower value
[60] = S. cerevisiae deletion strains, locus YOR231W, strain MKK1, stronger effect = lower value
[61] = S. cerevisiae deletion strains, locus YOR329C, strain SCD5, stronger effect = lower value
[62] = S. cerevisiae deletion strains, locus YPL031C, strain PHO85, stronger effect = lower value
[63] = S. cerevisiae deletion strains, locus YPL153C, strain RAD53, stronger effect = lower value
[64] = S. cerevisiae deletion strains, locus YPL204W, strain HRR25, stronger effect = lower value
[65] = S. cerevisiae deletion strains, locus YPL209C, strain IPL1, stronger effect = lower value
[66] = S. cerevisiae deletion strains, locus YPL256C, strain CLN2, stronger effect = lower value
[67] = S. cerevisiae deletion strains, locus YPR025C, strain CCL1, stronger effect = lower value
[68] = S. cerevisiae deletion strains, locus YPR106W, strain ISR1, stronger effect = lower value
[69] = S. cerevisiae deletion strains, locus YPR111W, strain DBF20, stronger effect = lower value
[70] = S. cerevisiae deletion strains, strain NNK1, stronger effect = lower value
[71] = S. cerevisiae deletion strains, strain TSCII, stronger effect = lower value
[72] = S. cerevisiae deletion strains, locus YAL013W, strain DEP1, stronger effect = lower value
[73] = S. cerevisiae deletion strains, locus YBR229C, strain ROT2, stronger effect = lower value
[74] = S. cerevisiae deletion strains, locus YDL134C, strain PPH21, stronger effect = lower value
[75] = S. cerevisiae deletion strains, locus YDR150W, strain NUM1, stronger effect = lower value
[76] = S. cerevisiae deletion strains, locus YEL061C, strain CIN8, stronger effect = lower value
[77] = S. cerevisiae deletion strains, locus YGR078C, strain PAC10, stronger effect = lower value
[78] = S. cerevisiae deletion strains, locus YHR087W, strain rtc3, stronger effect = lower value
[79] = S. cerevisiae deletion strains, locus YJR043C, strain POL32, stronger effect = lower value
[80] = S. cerevisiae deletion strains, locus YJR075W, strain HOC1, stronger effect = lower value
[81] = S. cerevisiae deletion strains, locus YLR039C, strain RIC1, stronger effect = lower value
[82] = S. cerevisiae deletion strains, locus YLR058C, strain SHM2 (second series), stronger effect = lower value
[83] = S. cerevisiae deletion strains, locus YLR085C, strain ARP6, stronger effect = lower value
[84] = S. cerevisiae deletion strains, locus YLR262C, strain YPT6, stronger effect = lower value
[85] = S. cerevisiae deletion strains, locus YML094W, strain GIM5, stronger effect = lower value
[86] = S. cerevisiae deletion strains, locus YMR219W, strain ESC1, stronger effect = lower value
[87] = S. cerevisiae deletion strains, locus YMR263W, strain SAP30, stronger effect = lower value
[88] = S. cerevisiae deletion strains, locus YMR307W, strain GAS1, stronger effect = lower value
[89] = S. cerevisiae deletion strains, locus YNL153C, strain GIM3, stronger effect = lower value
[90] = S. cerevisiae deletion strains, locus YNL298W, strain CLA4 (second series), stronger effect = lower value
[91] = S. cerevisiae deletion strains, locus YNL322C, strain KRE1, stronger effect = lower value
[92] = S. cerevisiae deletion strains, locus YNR030W, strain Alg12, stronger effect = lower value
[93] = S. cerevisiae deletion strains, locus YPL055C, strain LGE1, stronger effect = lower value
[94] = S. cerevisiae deletion strains, locus YPL241C, strain CIN2, stronger effect = lower value
[95] = S. cerevisiae deletion strains, locus YPR135W, strain CTF4, stronger effect = lower value

Measured: normalized growth

CSc1nnc(COc2ccc(C)c3c2CCC3)n1-c1ccccc1
inactive: [1] 0.982 | [2] 0.98 | [3] 0.986 | [4] 0.984 | [5] 0.984 | [6] 0.991 | [7] 0.991 | [8] 0.974 | [9] 0.992 | [10] 0.98 | [11] 0.96 | [12] 0.98 | [13] 0.976 | [14] 0.977 | [15] 0.972 | [16] 0.96 | [17] 0.941 | [18] 0.974 | [19] 0.981 | [20] 0.979 | [21] 0.978 | [22] 0.978 | [23] 0.962 | [24] 1.05 | [25] 0.948 | [26] 1.1 | [27] 1.05 | [28] 1.02 | [29] 0.972 | [30] 0.987 | [31] 1.03 | [32] 0.931 | [33] 0.968 | [34] 0.988 | [35] 0.934 | [36] 1.07 | [37] 0.964 | [38] 0.966 | [39] 0.964 | [40] 0.98 | [41] 1.04 | [42] 0.924 | [43] 0.979 | [44] 0.968 | [45] 0.966 | [46] 0.98 | [47] 0.974 | [48] 0.98 | [49] 0.98 | [50] 0.976 | [51] 0.982 | [52] 1.05 | [53] 0.979 | [54] 0.985 | [55] 0.968 | [56] 0.987 | [57] 0.963 | [58] 0.959 | [59] 0.992 | [60] 1.02 | [61] 0.987 | [62] 0.961 | [63] 0.959 | [64] 0.967 | [65] 0.983 | [66] 0.995 | [67] 0.984 | [68] 0.98 | [69] 0.97 | [70] 0.975 | [71] 0.974

C=CCn1c(COc2c(Br)cc(C)c3c2CCC3)n[nH]c1=S
active: [76] 0.896 | [26] 0.544 | [81] 0.491 | [83] 0.558 | [84] 0.571 | [85] 0.841 | [87] 0.846 | [88] 0.324 | [90] 0.764 | [92] 0.874 | [94] 0.847 | [95] 0.612
inactive: [72] 0.968 | [73] 0.977 | S. cerevisiae deletion strains, locus YCL061C, strain MRC1, stronger effect = lower value 0.969 | [8] 0.975 | [74] 0.965 | [75] 0.857 | [77] 0.978 | [78] 1.01 | [79] 0.98 | [80] 0.992 | [82] 0.991 | [86] 0.988 | [89] 0.975 | [91] 0.991 | [93] 1.08

Cc1ccc(OCc2n[nH]c(=S)n2Cc2ccccc2)c2c1CCC2
active: [16] 0.609 | [21] 0.68 | [26] 0.283 | [28] 0.53 | [37] 0.782 | [39] 0.722 | [42] 0.698 | [55] 0.621 | [63] 0.609 | [66] 0.655
inactive: [1] 0.987 | [2] 0.988 | [3] 0.982 | [4] 0.98 | [5] 0.985 | [6] 0.987 | [7] 0.975 | [8] 0.994 | [9] 0.973 | [10] 0.99 | [11] 0.823 | [12] 0.995 | [13] 0.988 | [14] 0.988 | [15] 0.817 | [17] 0.841 | [18] 0.984 | [19] 0.992 | [20] 0.985 | [22] 0.984 | [23] 0.801 | [24] 0.647 | [25] 0.495 | [27] 0.619 | [29] 0.908 | [30] 0.967 | [31] 0.656 | [32] 0.955 | [33] 0.803 | [34] 0.986 | [35] 0.797 | [36] 0.73 | [38] 0.838 | [40] 0.988 | [41] 0.829 | [43] 0.793 | [44] 0.84 | [45] 0.752 | [46] 0.984 | [47] 0.847 | [48] 0.986 | [49] 0.998 | [50] 0.713 | [51] 0.99 | [52] 0.628 | [53] 0.988 | [54] 0.986 | [56] 0.985 | [57] 0.785 | [58] 0.751 | [59] 0.883 | [60] 0.677 | [61] 0.988 | [62] 0.746 | [64] 0.723 | [65] 0.984 | [67] 0.989 | [68] 0.992 | [69] 0.99 | [70] 1 | [71] 0.991

Cc1ccc(OCc2nnc(SCC(=O)c3ccc(F)cc3)n2-c2ccccc2)c2c1CCC2
inactive: [72] 0.982 | [73] 0.987 | [8] 0.961 | [74] 0.982 | [75] 0.972 | [76] 0.982 | [77] 0.966 | S. cerevisiae deletion strains, locus YGR229C, strain SMI1, stronger effect = lower value 0.984 | [26] 0.964 | [78] 0.957 | S. cerevisiae deletion strains, locus YJL187C, strain SWE1, stronger effect = lower value 0.983 | [79] 0.969 | [80] 0.986 | [81] 0.968 | [82] 0.978 | [83] 0.957 | [84] 0.961 | [85] 0.947 | [86] 0.99 | [87] 0.982 | [88] 1.01 | S. cerevisiae deletion strains, locus YNL128W, strain TEP1, stronger effect = lower value 0.992 | [89] 0.989 | [90] 0.972 | [91] 0.993 | [92] 0.98 | S. cerevisiae deletion strains, locus YOL006C, strain TOP1, stronger effect = lower value 0.963 | [93] 0.956 | [94] 1.04 | [95] 0.867 | S. cerevisiae strains, strain wild type, stronger effect = lower value 0.971
